Experiment [1] addresses Estrogen receptor (Homo sapiens) (UniProt P03372). The experiment can be described thus: CCTE_Deisenroth_AIME_384WELL_LUC_Active: CCTE's 384-well Estrogen Receptor Transactivation Assay with AIME metabolic competence (ERTA luciferase; metabolism positive), Deisenroth Lab (AID 2284030; active means hit-call score of the fitted dose curve at least 0.9, where 1 is the maximum). The essentials:
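Test chemicals (10-point series, 0.002 - 200 uM) were preincubated 2 hours with alginate-immobilized phenobarbital/beta-naphthoflavone-induced male Sprague Dawley rat liver S9; conditioned medium then went onto VM7Luc4E2 breast cells for 24 hour. Luciferase gain-of-signal fitted relative to 17beta-estradiol.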

The nature of experiment [2]: CCTE_Shafer_MEA_dev_firing_rate_mean: CCTE's Neural Network Formation Assay for Mean Firing Rate, Shafer Lab (AID 2284031). In short, it runs like this: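 Read-out: spike count/recording length, averaged over active electrodes, then AUC across days 5, 7, 9, 12. Rat cortical cultures on MEA; continuous 12-day exposure, media and treatment renewed DIV 5, 9; DMSO baseline.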

Experiment [3] is described as follows: CCTE_Shafer_MEA_dev_per_burst_spike_percent: CCTE's Neural Network Formation Assay for Percent of Spikes in a Burst, Shafer Lab (AID 2284032).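 On AC50: fitted as a decrease in burst spike percentage below DMSO baseline.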 The essentials: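 Value is trapezoidal AUC over recordings on days 5, 7, 9 and 12 of the well-mean fraction of spikes falling in single-electrode bursts; rat cortical cultures exposed continuously from plating, treatment renewed DIV 5 and 9, fitted downward against DMSO.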

For experiment [4], the target named is Estrogen receptor (Homo sapiens) (UniProt P03372). The experiment can be described thus: CCTE_Deisenroth_AIME_384WELL_LUC_Inactive: CCTE's 384-well Estrogen Receptor Transactivation Assay without AIME metabolic competence (ERTA luciferase; metabolism negative), Deisenroth Lab (AID 2284038; active means hit-call score of the fitted dose curve at least 0.9, where 1 is the maximum;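 further: hits raise estrogen receptor luciferase signal so potencies reflect agonists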). In short, it runs like this:
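Metabolism-negative mode: AIME lids stamped in alginate-water, no hepatic S9. 2 h chemical incubation → medium onto VM7Luc4E2 ERTA, 24 h. Readout luciferase luminescence; gain-of-signal fit vs 17beta-estradiol. Conc. 0.002 - 200 uM.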

The nature of experiment [5]: CCTE_Shafer_MEA_dev_active_electrodes_number: CCTE's Neural Network Formation Assay for Number of Active Electrodes, Shafer Lab (AID 2284040; active means hit-call score of the fitted dose curve at least 0.9, where 1 is the maximum;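 on AC50: potency for loss of active electrodes versus DMSO so lower counts are hits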). The essentials:
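Developing rat cortical networks on MEAs, exposed DIV 0–12. Value is the AUC of active-electrode counts (≥5 spikes/min) from days 5, 7, 9, 12, relative to DMSO.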

In experiment [6] the target is Estrogen receptor (Homo sapiens) (UniProt P03372). The experiment in a line: CCTE_Deisenroth_AIME_384WELL_LUC_Shift: CCTE's 384-well Estrogen Receptor Transactivation Assay with AIME metabolic competence data shift (ERTA luciferase; difference in metabolism positive and negative), Deisenroth Lab (AID 2284041).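 Further: shift is response with S9 minus without S9 so positive means metabolism raised ER signal.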 The essentials: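 Here, parent compounds undergo 2 h phase I metabolism by PB/BNF-induced rat S9 before 24 h transactivation in VM7Luc4E2 cells; the curve models S9-positive minus S9-negative response over a 10-point series.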
Chain of Estrogen receptor (Homo sapiens) (P03372 whole entry, looked up): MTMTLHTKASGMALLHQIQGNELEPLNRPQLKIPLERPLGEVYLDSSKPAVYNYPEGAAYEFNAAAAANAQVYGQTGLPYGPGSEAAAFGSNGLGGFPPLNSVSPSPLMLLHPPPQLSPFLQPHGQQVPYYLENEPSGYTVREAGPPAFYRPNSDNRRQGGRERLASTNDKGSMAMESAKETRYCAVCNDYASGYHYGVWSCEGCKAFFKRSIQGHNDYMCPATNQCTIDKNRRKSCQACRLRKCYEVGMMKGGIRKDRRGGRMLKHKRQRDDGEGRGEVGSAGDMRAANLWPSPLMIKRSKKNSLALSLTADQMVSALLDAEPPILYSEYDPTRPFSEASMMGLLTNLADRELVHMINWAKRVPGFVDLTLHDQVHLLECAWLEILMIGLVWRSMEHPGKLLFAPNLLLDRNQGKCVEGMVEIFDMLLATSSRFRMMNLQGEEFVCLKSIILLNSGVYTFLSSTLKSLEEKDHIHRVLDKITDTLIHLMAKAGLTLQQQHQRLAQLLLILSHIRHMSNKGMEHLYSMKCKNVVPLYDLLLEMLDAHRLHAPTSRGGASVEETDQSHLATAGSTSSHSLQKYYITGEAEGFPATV

The nature of experiment [7]: CCTE_Shafer_MEA_dev_burst_rate: CCTE's Neural Network Formation Assay for Burst Rate, Shafer Lab (AID 2284042). In short, it runs like this:
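Cells plated, treated day 0; recorded DIV 5, 7, 9, 12; fed and re-treated DIV 5, 9. Endpoint: bursts per recording time, active-electrode well mean, trapezoidal AUC, fitted in decreasing direction against DMSO baseline.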

The nature of experiment [8]: CCTE_Shafer_MEA_dev_per_burst_interspike_interval: CCTE's Neural Network Formation Assay for Burst Interspike Interval, Shafer Lab (AID 2284044). The essentials: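 Rat cortical primary cultures, 16 electrodes/well; compound from plating, renewed with full media change DIV 5 and 9. Spikes via adaptive detector; per-burst ISI well-mean over active bursting electrodes; AUC of DIV 5/7/9/12 recordings; loss-direction fit vs DMSO.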

A short description of experiment [9]: CCTE_Shafer_MEA_dev_burst_duration_mean: CCTE's Neural Network Formation Assay for Mean Burst Duration, Shafer Lab (AID 2284045). The essentials:
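Network-formation assay in primary rat cortical neurons; treatment spans twelve days of development. Mean burst duration per well is integrated by trapezoidal AUC and fitted in the loss-of-signal direction against DMSO baseline.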

A short description of experiment [10]: CCTE_Shafer_MEA_dev_interburst_interval_mean: CCTE's Neural Network Formation Assay for Mean Interburst Interval, Shafer Lab (AID 2284046).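 Further: well-mean interburst interval of bursting electrodes as AUC over four recording days; curve fitted for decrease in interburst interval relative to DMSO.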 In short, it runs like this:
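Developing rat cortical networks on 48-well MEAs receive compound from the day of plating. Burst intervals from each active electrode are averaged per well, and AUC over the recording days is fitted in the negative direction against DMSO.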

A short description of experiment [11]: CCTE_Shafer_MEA_dev_inter_network_spike_interval_mean: CCTE's Neural Network Formation Assay for Mean Inter-network Spike Interval, Shafer Lab (AID 2284047). The essentials: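 Rat cortical cultures, 1.5 x 10^5 cells/well on 48-well MEA plates; continuous exposure days 0–12, medium and compound refreshed DIV 5, 9. Mean time between consecutive network-spike peaks; AUC across DIV 5/7/9/12; DMSO baseline, negative fitting direction.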

Experiment [12] can be described thus: CCTE_Shafer_MEA_dev_network_spike_number: CCTE's Neural Network Formation Assay for Number of Network Spikes, Shafer Lab (AID 2284048).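 Further: synchronized bursts across electrodes counted on days 5 7 9 12 and integrated as AUC.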 The essentials: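 Extracellular recordings from 16-electrode wells track network formation in rat cortical cultures under continuous treatment from plating. The endpoint is network spike number, expressed as AUC across DIV 5–12 relative to DMSO vehicle.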

Experiment [13] is described as follows: CCTE_Shafer_MEA_dev_network_spike_peak: CCTE's Neural Network Formation Assay for Mean Number of Electrodes in Network Spike, Shafer Lab (AID 2284049).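 On AC50: fitted for loss of signal meaning fewer electrodes in network spikes than DMSO.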 The essentials: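 Continuous 12-day exposure of rat cortical cultures, starting at plating, on MEA plates. Endpoint: electrodes participating in network-spike peaks, AUC across DIV 5–12, DMSO as negative control.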

Experiment [14] in a line: CCTE_Shafer_MEA_dev_spike_duration_mean: CCTE's Neural Network Formation Assay for Mean Spike Duration, Shafer Lab (AID 2284051).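 On AC50: potency for a decrease in mean network spike duration versus DMSO.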 The essentials: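 Readout is the average length of network spikes, clustered firing across electrodes, summed over DIV 5, 7, 9 and 12 as area under the curve. Neurons from rat cortex developed networks on MEA plates under continuous 12-day exposure.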

Experiment [15] in a line: CCTE_Shafer_MEA_dev_network_spike_duration_std: CCTE's Neural Network Formation Assay for Standard Deviation of Network Spike Duration, Shafer Lab (AID 2284052).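 Further: hits are decreases in network spike duration SD versus DMSO vehicle.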 In short, it runs like this:
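Read-out is the trapezoidal area-under-the-curve across recordings made on days 5, 7, 9 and 12, fitted in the negative direction against DMSO baseline. Neurons were primary rat cortical cells treated from day 0, with treatment renewed at each feed.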

The nature of experiment [16]: CCTE_Shafer_MEA_dev_per_network_spike_spike_number_mean: CCTE's Neural Network Formation Assay for Mean Number of Spikes in a Network Spike, Shafer Lab (AID 2284053). In short, it runs like this: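 Continuous twelve-day exposure of developing rat cortical networks grown over 16 microelectrodes per well; spontaneous firing is captured at four time points, and the per-network-spike spike number is integrated over development by trapezoidal AUC.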

The nature of experiment [17]: CCTE_Deisenroth_AIME_96WELL_CTox_Active: Cytotoxicity Assessment (CTOX) in CCTE's 96-well Estrogen Receptor Transactivation Assay with AIME metabolic competence (metabolism positive), Deisenroth Lab (AID 2284028; active means hit-call score of the fitted dose curve at least 0.9, where 1 is the maximum). In short, it runs like this: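 Cytotoxicity in VM7Luc4E2 breast cells after 24 h exposure to medium from a 2 h metabolic pre-incubation with induced rat hepatic S9 in alginate microspheres; fluorescent live-cell protease readout, 10-point series 0.002–200 uM, n=4.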

The nature of experiment [18]: CCTE_Deisenroth_AIME_384WELL_CTox_Active: Cytotoxicity Assessment (CTOX) in CCTE's 384-well Estrogen Receptor Transactivation Assay with AIME metabolic competence (metabolism positive), Deisenroth Lab (AID 2284037; active means hit-call score of the fitted dose curve at least 0.9, where 1 is the maximum;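 further: chemicals first conditioned 2 h by alginate-bound induced rat liver S9 before cells; activity means signal loss indicating cell death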). In short, it runs like this:
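VM7Luc4E2 breast cells received medium pre-incubated 2 h with chemical over alginate microspheres holding induced male Sprague Dawley rat liver S9; viability read 24 h later by protease-substrate fluorescence. Loss of signal, bidirectional fit, 0.002–200 uM.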

For the next experiment, the system named is DIO2 (gene 1734). The experiment in a line: CCTE_GLTED_hDIO2: CCTE's human Deiodinase 2 (DIO2) Inhibition Assay, Great Lakes Toxicology and Ecology Division (GLTED) Lab (AID 2284050; active means hit-call score of the fitted dose curve at least 0.9, where 1 is the maximum). In short, it runs like this: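 Readout: absorbance from Sandell-Kolthoff detection of free iodide released by human DIO2 during a 3 h incubation with chemical. Cell-free format, n=3; activity fitted relative to DMSO negative control.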

Results filed as inconclusive are left out. More than one record can exist for a structure, and the calls need not agree. Activity calls are given as the source filed them. How the source made its calls, unless noted: active means hit-call score of the fitted dose curve at least 0.9, where 1 is the maximum; inactive means score below 0.9.

In general, AC50 refers to the midpoint of the concentration-response curve, whichever way the signal moves. Take `CCN(CC)C(=O)c1cccc(C)c1`: the outcome in experiment [1], in experiment [2], in [3], in experiment [4], in experiment [6] and in experiment [7] was inactive. For the same compound, the result in experiment [8], in [9], in experiment [10], in experiment [11], in experiment [12] and in experiment [13] was inactive. In addition, the outcome in experiment [14], in experiment [15] and in [16] was inactive. In addition, the AC50 in [5] was 19.5 µM (active).

In the case of `CCCN(CCC)C(=O)SCC`, the compound was classed as inactive in experiment [2], in experiment [3], in [5], in experiment [7], in experiment [8] and in experiment [9]. Besides, the compound was called inactive in experiment [10], in [11], in experiment [12], in experiment [13], in experiment [14] and in experiment [15]. Further, the call in experiment [16] was inactive.

As to `COc1c(Cl)ccc(Cl)c1C(=O)O`, the outcome in experiment [1], in experiment [4] and in [6] was inactive.

As to `C#CCOC(=O)[C@@H](C)Oc1ccc(Oc2ncc(Cl)cc2F)cc1`, the compound was classed as inactive in [1], in experiment [2], in experiment [3], in experiment [4], in experiment [5] and in experiment [7]. Besides, the compound was called inactive in experiment [8], in experiment [9], in [10], in [11], in [12] and in [13]. Moreover, the result in experiment [14], in experiment [15] and in [16] was inactive. Moreover, the half-maximal activity concentration (AC50) in [6] is 19.1 µM (active).

Turning to `CCOC(=O)c1ccc(O)cc1`, in [17], the compound was classed as inactive.

`O=C(Nc1ccc([N+](=O)[O-])cc1Cl)c1cc(Cl)ccc1O`: the result in experiment [1], in experiment [18] and in experiment [6] was inactive.

For `CCCCOC(=O)C(C)Oc1ccc(Oc2ccc(C(F)(F)F)cn2)cc1` (centres undefined), the call in experiment [1], in [18], in [4] and in experiment [6] was inactive.

Take `S=C(S)NCCNC(=S)S.[Mn+2].[S-]C([S-])=NCCN=C([S-])[S-].[Zn+2]`: the result in [2], in experiment [5], in [7], in [8], in experiment [9] and in [10] was inactive. Also, the compound was called inactive in experiment [11], in [12], in experiment [13], in experiment [14], in [15] and in experiment [16]. Also, the AC50 in experiment [3] is 7.52 µM (active); in experiment [5], 7.52 µM (active); in [13], 7.52 µM (active); with DIO2 (gene 1734), 50 µM (active); in experiment [14], 2.42 µM (active).

`CCCCCOC(=O)COc1cc(N2C(=O)C3=C(CCCC3)C2=O)c(F)cc1Cl`: the AC50 in the experiment with DIO2 (gene 1734) was 59.5 µM (active).

The values above are taken from PubChem BioAssay (EPA / NIEHS).
